Test results taken from PubChem BioAssay (NCATS).
Inconclusive results are not listed. Calls of active or inactive are those of the source. The call rests on the fitted dose curve; in most records, active means well fitted curve in the direction sought with a large enough effect; inconclusive means small, poorly fitted or top-dose-only effect, or another doubt; inactive means no such curve, though single readings can be large; an effect the other way counts as inactive or inconclusive.

Legend:
MCC-26 = assay: qHTS assay to identify novel small-molecules to repurpose for Merkel cell carcinoma treatment (AID 1296009); conditions: MCC and control cell lines, CellTiter-Glo viability, 72 h; series mostly up to 46 µM; further: nearly all actives have a fitted effect of over 60% in size
Procedure, shortened: (§1)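 Cell viability, measured as CellTiter-Glo luminescence, was normalized between DMSO and no-cell wells. The cells had been exposed to 8- or 11-point compound dilutions for 72 hr at 37 degree celsius.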

MKL-2 = assay: as above; conditions: MCC and control cell lines, CellTiter-Glo viability, 72 h; series mostly up to 46 µM
Procedure, shortened: as §1

UISO = assay: as above; conditions: MCC and control cell lines, CellTiter-Glo viability, 72 h; series mostly up to 46 µM
Procedure, shortened: as §1

CASKI = assay: Primary qHTS to identify gynecologic anti-cancer compounds using libraries of approved drugs and bioactive compounds (AID 1345084); conditions: Gynecologic cancer cell panel viability, ATPlite luminescence, 48 h; series mostly up to 57.5 µM; further: nearly all actives have a fitted effect of over 55% in size
Procedure, shortened: (§2)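 Cytotoxicity screen measuring ATP content by luciferase luminescence. Each compound is applied at five concentrations for 48 h at 37 C with 5% CO2.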

Es-2 = assay: as above; conditions: Gynecologic cancer cell panel viability, ATPlite luminescence, 48 h; series mostly up to 57.5 µM
Procedure, shortened: as §2

HeLa = assay: as above; conditions: Gynecologic cancer cell panel viability, ATPlite luminescence, 48 h; series mostly up to 57.5 µM
Procedure, shortened: as §2

Hek293T = assay: as above; conditions: Gynecologic cancer cell panel viability, ATPlite luminescence, 48 h, control line for the selectivity index; series mostly up to 57.5 µM
Procedure, shortened: as §2

JEG-3 = assay: as above; conditions: Gynecologic cancer cell panel viability, ATPlite luminescence, 48 h; series mostly up to 57.5 µM
Procedure, shortened: as §2

PA-1 = assay: as above; conditions: Gynecologic cancer cell panel viability, ATPlite luminescence, 48 h; series mostly up to 57.5 µM
Procedure, shortened: as §2

Tov-21-G = assay: as above; conditions: Gynecologic cancer cell panel viability, ATPlite luminescence, 48 h; series mostly up to 57.5 µM
Procedure, shortened: as §2

Tov112D = assay: as above; conditions: Gynecologic cancer cell panel viability, ATPlite luminescence, 48 h; series mostly up to 57.5 µM
Procedure, shortened: as §2

[1] = Drug repurposing screens with cells derived from glioblastoma tumor samples (AID 1345199); conditions: GBM patient neurospheres viability, ATP luminescence, 48 h; further: nearly all actives have a fitted effect of over 40% in size
Procedure, shortened: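 Primary testing used CD133+ neurospheres from four GBM patients, seven concentrations, 48 h exposure and ATP-based viability; confirmation added three slower-growing patient lines.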

MKL-1 = assay: qHTS assay to identify novel small-molecules to repurpose for Merkel cell carcinoma treatment (AID 1296009); conditions: MCC and control cell lines, CellTiter-Glo viability, 72 h; series mostly up to 46 µM; further: nearly all actives have a fitted effect of over 60% in size
Procedure, shortened: as §1

C33A = assay: Primary qHTS to identify gynecologic anti-cancer compounds using libraries of approved drugs and bioactive compounds (AID 1345084); conditions: Gynecologic cancer cell panel viability, ATPlite luminescence, 48 h; series mostly up to 57.5 µM; further: nearly all actives have a fitted effect of over 55% in size
Procedure, shortened: as §2

CAOV3 = assay: as above; conditions: Gynecologic cancer cell panel viability, ATPlite luminescence, 48 h; series mostly up to 57.5 µM
Procedure, shortened: as §2

OV90 = assay: as above; conditions: Gynecologic cancer cell panel viability, ATPlite luminescence, 48 h; series mostly up to 57.5 µM
Procedure, shortened: as §2

SKOV3 = assay: as above; conditions: Gynecologic cancer cell panel viability, ATPlite luminescence, 48 h; series mostly up to 57.5 µM
Procedure, shortened: as §2

WaGa = assay: qHTS assay to identify novel small-molecules to repurpose for Merkel cell carcinoma treatment (AID 1296009); conditions: MCC and control cell lines, CellTiter-Glo viability, 72 h; series mostly up to 46 µM; further: nearly all actives have a fitted effect of over 60% in size
Procedure, shortened: as §1

MCC-13 = assay: as above; conditions: MCC and control cell lines, CellTiter-Glo viability, 72 h; series mostly up to 46 µM
Procedure, shortened: as §1

[2] = at 20 µM (top of the series), tumour line C
[3] = at 45.9 µM (top of the series), tumour line B
[4] = at 45.9 µM (top of the series), tumour line D
[5] = at 46 µM (top of the series), tumour line A
[6] = at 46.1 µM (top of the series), tumour line C
On the % scale 0 is the no-effect control and ±100 the full control effect; potency means the concentration at half of the fitted maximal effect.

CN1CCCC(CC2c3ccccc3Sc3ccccc32)C1 (configuration not stated)
active: Potency (MKL-2) 23.7 µM | Potency (UISO) 23.7 µM | Potency ([1]; tumour line A) 2.24 µM | Potency ([1]; tumour line B) 12.6 µM
inactive: Potency (MCC-26) | Potency (CASKI) | Potency (Es-2) | Potency (HeLa) | Potency (Hek293T) | Potency (JEG-3) | Potency (PA-1) | Potency (Tov-21-G) | Potency (Tov112D) | activity, negative = cell killing [1, 2] 5.58%

CC1=C(C(=O)OC(C)C)C(c2cccc([N+](=O)[O-])c2)C(C(=O)OC2CN(C(c3ccccc3)c3ccccc3)C2)=C(N)N1 (configuration not stated)
active: Potency (MKL-1) 21.1 µM | Potency (MKL-2) 16.8 µM
inactive: Potency (C33A) | Potency (CAOV3) | Potency (CASKI) | Potency (Es-2) | Potency (HeLa) | Potency (Hek293T) | Potency (JEG-3) | Potency (OV90) | Potency (PA-1) | Potency (SKOV3) | Potency (Tov-21-G) | Potency (Tov112D)

O=C(OCCOCCO)c1ccccc1Nc1cccc(C(F)(F)F)c1
inactive: Potency (C33A) | Potency (CAOV3) | Potency (CASKI) | Potency (Es-2) | Potency (HeLa) | Potency (Hek293T) | Potency (JEG-3) | Potency (OV90) | Potency (PA-1) | Potency (SKOV3) | Potency (Tov-21-G) | Potency (Tov112D) | activity, negative = cell killing [1, 2] -19.4% | activity, negative = cell killing ([1]; at 21.2 µM (top of the series), tumour line B) 0.602% | activity, negative = cell killing ([1]; at 21.2 µM (top of the series), tumour line D) -4.96%

CC(=O)OCC(=O)[C@@]1(O)CC[C@H]2[C@@H]3CCC4=CC(=O)C=C[C@]4(C)[C@H]3[C@@H](O)C[C@@]21C
inactive: Potency (C33A) | Potency (CAOV3) | Potency (CASKI) | Potency (Es-2) | Potency (HeLa) | Potency (Hek293T) | Potency (JEG-3) | Potency (OV90) | Potency (PA-1) | Potency (SKOV3) | Potency (Tov-21-G) | Potency (Tov112D) | activity, negative = cell killing [1, 3] -3.24% | activity, negative = cell killing [1, 4] -10.4% | activity, negative = cell killing [1, 5] -4.22% | activity, negative = cell killing [1, 6] 5.52%

O=C(N/N=C/c1ccccc1O)c1ccncc1
active: Potency (MCC-26) 9.44 µM | Potency (MKL-1) 1.06 µM | Potency (MKL-2) 0.75 µM | Potency (UISO) 0.75 µM | Potency (WaGa) 2.66 µM | Potency ([1]; tumour line B) 17.8 µM
inactive: Potency (C33A) | Potency (CAOV3) | Potency (HeLa) | Potency (Hek293T) | Potency (JEG-3) | Potency (SKOV3) | activity, negative = cell killing [1, 4] 0.44%

COc1cc2c(cc1OC)C(C(C(=O)N(CCc1ccc(OC)c(OC)c1OC)CCc1ccc(OC)c(OC)c1OC)c1ccccc1)=NCC2 (configuration not stated)
inactive: Potency (MCC-13) | Potency (UISO) | Potency (C33A) | Potency (CAOV3) | Potency (CASKI) | Potency (Es-2) | Potency (HeLa) | Potency (Hek293T) | Potency (JEG-3) | Potency (OV90) | Potency (PA-1) | Potency (SKOV3) | Potency (Tov-21-G) | Potency (Tov112D)

O=C(CCN1CCC(c2ccccc2)C1)c1ccc2c(c1)OCCO2 (configuration not stated)
active: Potency (MKL-1) 2.66 µM | Potency (MKL-2) 0.841 µM | Potency (WaGa) 2.99 µM
inactive: Potency (MCC-26) | Potency (C33A) | Potency (CAOV3) | Potency (CASKI) | Potency (Es-2) | Potency (HeLa) | Potency (Hek293T) | Potency (JEG-3) | Potency (OV90) | Potency (PA-1) | Potency (Tov-21-G) | Potency (Tov112D)

CCCSS/C(CCO)=C(\C)N(C=O)Cc1cnc(C)nc1N
inactive: Potency (C33A) | Potency (CASKI) | Potency (HeLa) | Potency (Hek293T) | Potency (JEG-3) | Potency (OV90) | Potency (PA-1) | Potency (SKOV3) | Potency (Tov-21-G) | Potency (Tov112D) | activity, negative = cell killing [1, 6] -24.8%
active: Potency (MKL-1) 21.1 µM | Potency (MKL-2) 6.68 µM | Potency (UISO) 29.9 µM

CCCCCCCCCCOCC(O)CN (configuration not stated)
inactive: Potency (MCC-26) | Potency (HeLa) | Potency (Hek293T) | Potency (JEG-3) | Potency (PA-1) | Potency (Tov-21-G) | Potency (Tov112D)
active: Potency (MKL-2) 23.7 µM | Potency (CAOV3) 31.6 µM

C[C@@H]1CN(CCCn2c3ccccc3c3ccccc32)C[C@H](C)N1
inactive: Potency (MCC-26)
active: Potency (C33A) 22.4 µM | Potency (OV90) 25.1 µM

CCOc1ccc(Cc2nccc3cc(OCC)c(OCC)cc23)cc1OCC
inactive: Potency (MCC-26) | Potency (CAOV3) | Potency (HeLa) | Potency (JEG-3) | Potency (Tov-21-G) | activity, negative = cell killing [1, 2] 6.5%
active: Potency (MKL-2) 16.8 µM | Potency (OV90) 7.08 µM | Potency (SKOV3) 2.24 µM

COc1ccc(/C=C/C(=O)c2ccc(OC)cc2OC)cc1
active: Potency (MKL-2) 5.31 µM | Potency (SKOV3) 2.24 µM | Potency ([1]; tumour line A) 35.5 µM | Potency ([1]; tumour line D) 12.6 µM
inactive: Potency (Es-2) | Potency (HeLa) | Potency (Hek293T) | Potency (JEG-3) | Potency (Tov-21-G) | Potency (Tov112D) | activity, negative = cell killing [1, 6] -59.7%

CCOC(=O)[C@H](CCc1ccccc1)N[C@@H](C)C(=O)N1Cc2ccccc2C[C@H]1C(=O)O
inactive: Potency (MCC-13) | Potency (C33A) | Potency (CAOV3) | Potency (CASKI) | Potency (Es-2) | Potency (HeLa) | Potency (Hek293T) | Potency (JEG-3) | Potency (OV90) | Potency (PA-1) | Potency (SKOV3) | Potency (Tov-21-G) | Potency (Tov112D) | activity, negative = cell killing [1, 3] -8.88% | activity, negative = cell killing [1, 4] -11.4% | activity, negative = cell killing [1, 5] -15.3% | activity, negative = cell killing [1, 6] 11.9%

CCN(CC)C(=O)/C(C#N)=C/c1cc(O)c(O)c([N+](=O)[O-])c1
inactive: Potency (MCC-13) | Potency (C33A) | Potency (CAOV3) | Potency (CASKI) | Potency (Es-2) | Potency (HeLa) | Potency (Hek293T) | Potency (JEG-3) | Potency (SKOV3) | Potency (Tov-21-G) | activity, negative = cell killing [1, 3] -9.02% | activity, negative = cell killing [1, 4] 4.73% | activity, negative = cell killing [1, 5] -20% | activity, negative = cell killing [1, 6] 7.42%

C[N+]1(CCCCC[N+]2(C)CCCC2)CCCC1
inactive: activity, negative = cell killing [1, 3] 0.364% | activity, negative = cell killing [1, 4] -0.863% | activity, negative = cell killing [1, 5] -3.4% | activity, negative = cell killing [1, 6] -6.31%

CC(O)C(=O)O (configuration not stated)
inactive: Potency (C33A) | Potency (CAOV3) | Potency (CASKI) | Potency (Es-2) | Potency (HeLa) | Potency (Hek293T) | Potency (JEG-3) | Potency (OV90) | Potency (PA-1) | Potency (SKOV3) | Potency (Tov-21-G) | Potency (Tov112D) | activity, negative = cell killing [1, 3] -5.68% | activity, negative = cell killing [1, 4] -11.1% | activity, negative = cell killing [1, 5] -8.3% | activity, negative = cell killing [1, 6] -6.94%

C[C@]12CC[C@@H]3c4ccc(O)cc4CC[C@H]3[C@@H]1C[C@@H](O)[C@@H]2O
inactive: Potency (C33A) | Potency (CAOV3) | Potency (CASKI) | Potency (Es-2) | Potency (Hek293T) | Potency (JEG-3) | Potency (OV90) | Potency (SKOV3) | Potency (Tov-21-G) | Potency (Tov112D) | activity, negative = cell killing [1, 3] -9.53% | activity, negative = cell killing [1, 4] -17.2% | activity, negative = cell killing [1, 6] 22.1%
active: Potency (HeLa) 31.6 µM
